Only some compounds are listed: those with a hit (about 2.7% of all), similar ones and a draw of the others.
ERG-DNA inh: inhibitors of human ERG Ets domain-DNA interaction; P11308; fluorescence polarization, His-ERG Ets domain / labelled DNA; Potency, µM (doses to about 76.9 µM), without a hit: top-dose FP activity, negative = inhibition, actives largely listed as inhibitors; actives 0.028% (n = 370,000); AID 624246; active = well fitted inhibition curve with a large enough effect in the polarisation, with a control signal flat; inconclusive = small, poorly fitted or top-dose-only effect, or effect the other way, or a change in a side signal; inactive = no such curve, though single readings can be large or run the other way; the % refers to the polarisation;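 note: polarization taken with two DNA probes labelled with fluorescein and Texas red; potency is the fitted concentration of half-maximal effect; % of control where 0% means no effect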
Target sequence (P11308 whole entry, looked up, the tested form may be a part): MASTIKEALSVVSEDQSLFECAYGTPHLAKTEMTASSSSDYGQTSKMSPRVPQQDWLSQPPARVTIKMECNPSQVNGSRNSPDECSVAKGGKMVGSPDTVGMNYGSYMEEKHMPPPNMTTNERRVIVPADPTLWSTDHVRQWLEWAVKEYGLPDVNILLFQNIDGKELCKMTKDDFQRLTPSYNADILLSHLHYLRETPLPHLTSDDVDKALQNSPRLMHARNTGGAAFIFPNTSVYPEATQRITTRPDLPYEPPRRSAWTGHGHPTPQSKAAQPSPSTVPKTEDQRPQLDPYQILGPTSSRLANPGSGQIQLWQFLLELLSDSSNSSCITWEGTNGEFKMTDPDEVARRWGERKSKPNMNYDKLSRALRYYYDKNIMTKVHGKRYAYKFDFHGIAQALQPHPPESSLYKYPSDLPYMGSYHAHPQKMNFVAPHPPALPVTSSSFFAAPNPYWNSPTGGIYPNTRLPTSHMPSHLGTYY
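His-tagged ERG Ets domain (1 uM in the protein solution; 300mM KCl, 50mM Tris-HCl, 1mM EDTA, 1mM DTT, pH 7.5) received compound, then a probe mix of 5 nM fluorescein-DNA and 100nM Texas-615-DNA. Fluorescence polarization was read for both dyes.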
Nrf2 ARE act: activates Nrf2 signaling; AREc32 ARE-luciferase reporter (MCF7-derived line), luminescence, 24 h; actives 0.31% (n = 410,000); AID 624171; Potency, µM (doses to about 46.1 µM), inactives show top-dose activation, actives largely listed as activators; note: potency is the fitted concentration of half-maximal effect; % of control where 0% means no effect; nearly all actives have a fitted effect of over 65% in size
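ARE activation measured as luciferase luminescence (Steady-Glo, 30 min RT) in AREc32_Fluc cells after 24 hr compound exposure at 37 deg C, 5% CO2; cells seeded overnight at 1000/well in OPTI-MEM, 5% FBS.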
LDHA inh: inhibitors of human lactate dehydrogenase A. actives 0.15% (n = 480,000). purified LDHA, NADH/diaphorase-resazurin fluorescence; hits give low values. P00338. activity change, % (values are at about 110 or 230 µM); in the data active = activity change below about -30%; inconclusive = mostly about -25% to -30%;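 note: plate controls were DMSO wells for no effect and wells without enzyme for full effect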
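Human LDH5 (2 nM) was incubated with 0.06 mM NADH and 0.2 mM pyruvate for 5 min at room temperature in Tris pH 7.4. Remaining NADH was coupled through diaphorase/resazurin, and resorufin fluorescence was read at 0 and 20 min.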
A549 tox-1: counter-screen for Nrf2 inhibitors: cytotoxicity in A549 cells. A549 ARE-Fluc cells, CellTiter-Fluor viability, 18-24 h. Potency, µM (top dose mostly 46 µM), inactives show top-dose activity change, negative = cytotoxicity, hits mostly inhibitors. actives 0.16% (n = 390,000); note: potency is the fitted concentration of half-maximal effect; % is set by controls: 0 for no effect and ±100 for the full control effect
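A549 ARE-Fluc cells in 5% FBS OPTI-MEM, 5000 cells/well, rested 2 h then exposed to compounds in concentration-response for 18-24 h at 37 °C. Viability by CellTiter-Fluor fluorescence (Ex 405/Em 525) after 30 min; luciferase luminescence (BugLite, 15 min, RT) read afterwards.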
Nrf2 block: Nrf2 pathway inhibition; A549 ARE-Fluc reporter, luciferase luminescence, 18-24 h; Potency, µM (highest dose often 46 µM), for the others: at the highest dose activity change, negative = inhibition, hits mostly inhibitors; actives 2.1% (n = 360,000); note: potency is the fitted concentration of half-maximal effect; % is set by controls: 0 for no effect and ±100 for the full control effect; nearly all actives have a fitted effect of over 60% in size
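Cells were seeded and rested 2 h, then exposed to compounds for 18-24 h. CellTiter-Fluor was read first as a viability measure. BugLite was added 15 min before the final luminescent read of ARE-luciferase activity in A549 cells.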
ALOX12 inh: blocks human arachidonate 12S-lipoxygenase. P18054. purified 12hLO, xylenol orange hydroperoxide absorbance. Potency, µM (top dose mostly 108 µM), for inactives: at the top dose activity change, negative = inhibition, usual class: inhibitors. actives 1.1% (n = 580,000); note: potency is the fitted concentration of half-maximal effect; % is set by controls: 0 for no effect and ±100 for the full control effect
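Purified human 12hLO at 150 nM in 25 mM Hepes, 0.01% Triton X-100, pH 7.0, preincubated 15 min at room temperature with compound. Reaction started with 40 uM arachidonic acid, 30 min at room temperature. Hydroperoxide measured by Fe-xylenol orange, 573/405 nm absorbance ratio.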
FLuc enzyme inh: blocks purified firefly luciferase in Nrf2 counterscreen; actives 4% (n = 1,400); AID 720522; Potency, µM (series often up to 57.5 µM), without a hit: at the highest dose activity change, negative = inhibition, usual class: inhibitors; shares compounds with Nrf2 block; purified firefly luciferase, luminescence inhibition; note: potency is the fitted concentration of half-maximal effect; % is set by controls: 0 for no effect and ±100 for the full control effect; nearly all actives have a fitted effect of over 65% in size
A549 tox-2: counter-screen for Nrf2 inhibitors: cytotoxicity in A549 ARE cells; shares compounds with Nrf2 block; A549 ARE-Fluc cells, cytotoxicity counterscreen; Potency, µM (highest dose often 46.1 µM), for the others: at the highest dose activity change, negative = cytotoxicity, most hits filed as inhibitors; actives 2% (n = 1,400); AID 720523;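 note: potency is the fitted concentration of half-maximal effect; cells exposed to compounds for 18 to 24 hours; % is set by controls: 0 for no effect and ±100 for the full control effect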
Nrf2 ARE inh: Nrf2 inhibition confirmed, A549 ARE-luciferase; shares compounds with Nrf2 block; A549 ARE-firefly luciferase reporter, luminescence; Potency, µM (doses to about 46.1 µM), inactives show at the highest dose activity change, negative = inhibition, usual class: inhibitors; actives 74% (n = 1,400); AID 720524; note: potency is the fitted concentration of half-maximal effect; % is set by controls: 0 for no effect and ±100 for the full control effect; nearly all actives have a fitted effect of over 65% in size
* marks the source's active call; other numbers are inactive results; ? = inconclusive; / = no result given; ! = a repeat was not active; [ ] = remark or other dose. Unless noted, calls come from the whole dose curve; as a rule, active = well fitted curve in the direction sought with a large enough effect; inconclusive = small, poorly fitted or top-dose-only effect, or another doubt; inactive = no such curve, though single readings can be large; an effect the other way counts as inactive or inconclusive.

SMILES	ERG-DNA inh	Nrf2 ARE act	LDHA inh	A549 tox-1	Nrf2 block	ALOX12 inh	FLuc enzyme inh	A549 tox-2	Nrf2 ARE inh
C=CC(=O)Nc1ccc(Nc2nc(NC3CCC(N(C)C)CC3)nc3c2ncn3C(C)C)cc1 (configuration not stated)	11%	-3%	-1	18µM*	2.6µM*	/	5%	8.2µM*	2.6µM*
FC(F)c1nc2ccccc2[nH]1	26%	0%	-12	0%	4%	-33%	/	/	/
CCc1ccc(Nc2nc(-c3ccc4c(c3)CC(=O)N4)cs2)cc1	/	/	-6	/	/	?	/	/	/
O=C1C2C3C=CC(C3)C2C(=O)N1c1cccc(-c2nc3ccccc3o2)c1 (configuration not stated)	8%	0%	-4	-3%	16%	2%	/	/	/
Cc1ccc2oc(=O)cc(CN3CCN(CCO)CC3)c2c1	/	/	0	/	/	-2%	/	/	/
COc1ccc(/C=C/C(=O)Oc2ccccc2C)cc1	/	/	2	/	/	?	/	/	/
CCOc1cc(Cl)c(S(=O)(=O)n2cc(C)nc2CC)cc1Cl	-8%	0%	-3	-8%	8.2µM*	-4%	3%	0%	8.2µM*
COc1cccc(NC(=O)c2ccc(-c3nc(COc4ccc(C)cc4)c(C)o3)cc2)c1	1%	3%	6	-1%	5.2µM*	-11%	-12%	-12%	?
CCc1ccc(S(=O)(=O)N(C(=O)Oc2ccccc2)c2ccc3oc(C)c(C(=O)OC)c3c2)cc1	0%	-1%	-6	-10%	3.7µM*	-27%	3%	-7%	6.5µM*
CCc1nc(C)cn1S(=O)(=O)c1ccc(Cl)c(Cl)c1OC	-8%	0%	-2	0%	5.8µM*	-8%	0%	-1%	5.8µM*
Cc1ccc(NC(=O)CCCc2cccs2)c(F)c1	/	/	-3	/	/	-1%	/	/	/
CCN1/C(=C/c2cccc[n+]2C)Sc2ccc(OC)cc21	-12%	-2%	-11	-3%	5.8µM*	29%	-1%	-29%	6.5µM*
Cc1cc(C)c(OCC(=O)N2CCC(NC(=O)c3ccccc3)CC2)c(C)c1	/	/	5	/	/	-22%	/	/	/
CN(C)C(=O)c1cn(CCC#N)nc1-c1cccc(Cl)c1	/	/	1	/	/	-8%	/	/	/
COc1cc(C(=O)/C=C/c2ccc(F)cc2)ccc1S(C)(=O)=O	/	/	6	/	/	-20%	/	/	/
COc1ccc(OC)c(/C=N/N(C)c2ccccc2)c1	6%	4%	-4	-2%	?	?	/	/	/
COc1ccc(CNC(=O)Cc2nc(-c3cccs3)oc2C)cc1	/	/	-1	/	/	-3%	/	/	/
Cc1cc(C)c(NC(=O)CCc2c[nH]c3ccccc23)c(C)c1	/	/	-1	/	/	4%	/	/	/
O=C(CNc1cc(S(=O)(=O)N2CCCC2)ccc1OCC(F)(F)F)Nc1cccc(C(F)(F)F)c1	-3%	-1%[9.22 µM]	-1	-19%	7.3µM*	-14%	0%	-18%	13µM*
CCC(=O)N1CCc2cc(S(=O)(=O)NC(CC(C)C)C(=O)NCc3ccc(F)cc3)ccc21 (configuration not stated)	4%	-1%	-17	-3%	-10%	7%	/	/	/
CC1=C/C(=N\Nc2ccccc2Cl)CC1	/	/	10	/	/	?	/	/	/
CCCCN(C(=O)c1ccc(N2CCCC2=O)cc1)c1c(N)n(Cc2ccccc2)c(=O)[nH]c1=O	-15%	0%	-4	-9%	5.8µM*	-9%	0%	-10%	3.7µM*
CC1=CCC(c2cnc(-c3ccccc3)c(C)c2)NC1c1ccccc1 (configuration not stated)	/	/	-20	/	/	?	/	/	/
CN1C(C(=O)Nc2ccc(OC(F)(F)F)cc2)=CC(c2cccs2)=NS1(=O)=O	5%	0%	-2	1%	3.7µM*!	1%	-2%	-26%	/
COc1ccc2c(-c3ccccc3)cc(SCC(=O)N3CCOCC3)nc2c1	/	/	4	/	/	-21%	/	/	/
SMILES	ERG-DNA inh	Nrf2 ARE act	LDHA inh	A549 tox-1	Nrf2 block	ALOX12 inh	FLuc enzyme inh	A549 tox-2	Nrf2 ARE inh
COc1nnc(-c2ccc(N3CCCCC3)c(NC(=O)c3ccccc3Cl)c2)c2ccccc12	1%	1%	-4	-30%	6.5µM*	5%	2%	-29%	6.5µM*
Cc1cnc(NC(=O)C2CC(=O)N(c3cccc(Cl)c3)C2)s1 (configuration not stated)	7%	0%	0	?	2.1µM*	0%	0%	?	/
CCCCCC(=O)Nc1nc(C)c(-c2csc(Nc3cc(Cl)ccc3C)n2)s1	2%	0%	-6	0%	15%	-26%	/	/	/
CCN(C(=O)c1ccc(C(C)(C)C)cc1)c1nnc(Cn2nnc3ccccc32)s1	-3%	5%	-3	?	5.8µM*	7%	1%	-15%	6.5µM*
CC1CCC/C(=N/NC(=O)C2CC2)C1 (configuration not stated)	/	/	8	/	/	?	/	/	/
CCN1C(C(=O)c2ccccc2)=C(OC(=O)C(C)C)c2ccccc2S1(=O)=O	1%	0%	9	?	?	-14%	/	/	/
Cc1ccc(OCC(=O)NCCCNC(=O)c2cccnc2)cc1	-1%	0%	-5	0%	1.8µM*	-22%	1%	2%	6%
CC(=O)OCC(=O)[C@@]1(O)CC[C@H]2[C@@H]3CCC4=CC(=O)C=C[C@]4(C)[C@H]3[C@@H](O)C[C@@]21C	?	0%	-2	-8%	0.052µM*	9%	0%	-6%	0.041µM*

Source: PubChem (National Center for Advancing Translational Sciences (NCATS))
